Here are results for 37 compounds from PubChem BioAssay AID1224921 (Broad Institute, 2016).

About 350 (25%) of roughly 1,400 compounds were called active. Inconclusive results (about 2%) are left out. A selection follows. Entries with a potency or affinity are not part of this list. Values without a mark were called inactive. No rule for the calls is given here.

The test in a line: inhibitors of Clostridioides difficile proliferation – 4-point retest, confirmation (AID 1224921).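 Also: plate controls were DMSO wells for no effect and levofloxacin 16 µg/mL wells for full effect.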 The settings on record: Clostridioides difficile clinical isolate growth, OD600, 24 h, active compounds read low; at 30 µM unless noted.
`COCC(=O)N(C)C[C@H]1Oc2cc(C#Cc3ccccc3)ccc2S(=O)(=O)N([C@H](C)CO)C[C@H]1C`: the max activity was 35.4%.

For `CCS(=O)(=O)Nc1ccc2c(c1)C(=O)N(C)C[C@@H](OC)[C@@H](C)CN(CC1CCCC1)[C@@H](C)CO2`, the max activity is -10.9% [at 0.5 µM].

For the compound `Cc1ccc(-c2ccc3c(c2)O[C@@H](CN(C)Cc2cccnc2)[C@@H](C)CN([C@H](C)CO)S3(=O)=O)cc1`, the max activity is 26.8%.

Turning to `CN1CCN(C(=O)C[C@@H]2C[C@@H]3c4cc(NC(=O)Cc5ccncc5)ccc4O[C@@H]3[C@H](CO)O2)CC1`, the max activity is 13.2%.

Turning to `O=C(N[C@@H]1C=C[C@@H](CC(=O)N2CCOCC2)O[C@@H]1CO)c1cccc(F)c1`, the max activity is -15.3% [at 1.95 µM].

Turning to `C[C@H](CO)N1C[C@H](C)[C@H](CN(C)C(=O)Nc2ccc(F)cc2)Oc2ncc(-c3cc4ccccc4o3)cc2C1=O`, the max activity was 26.1%.

For `COc1ccccc1S(=O)(=O)N[C@H]1C=C[C@@H](CC(=O)N2CCCCC2)O[C@H]1CO`, the max activity was -12.3%.

In the case of `COc1ccc(CNC(=O)C[C@H]2C[C@@H]3c4cc(NC(=O)NC5CCCC5)ccc4O[C@@H]3[C@@H](CO)O2)cc1`, the max activity is -9.75%.

On to `CO[C@@H]1CN(C)C(=O)c2ccc(NC(=O)C3CCCC3)cc2OC[C@@H](C)NC[C@@H]1C`, for which the max activity is -1.17% [at 1.95 µM].

For the compound `CO[C@H]1CN(C)C(=O)c2ccc(NC(=O)C3CCCCC3)cc2OC[C@H](C)N(Cc2nccs2)C[C@H]1C`, the max activity is 21.8% [at 8 µM].

For `C[C@@H]1CN([C@H](C)CO)C(=O)c2ccccc2-c2ccccc2CO[C@H]1CN(C)S(=O)(=O)c1ccsc1`, the max activity is 29%.

As for `C[C@@H]1CN([C@H](C)CO)C(=O)Cc2cc(NS(C)(=O)=O)ccc2O[C@H]1CN(C)Cc1ccccc1`, the max activity was 15.9%.

In the case of `COc1ccc(-c2ccc([C@H]3[C@H](C#N)N(C(=O)NC4CCCC4)[C@H]3CO)cc2)cc1`, the max activity is 36.8% [at 9 µM].

Regarding `CO[C@H]1CN(C)C(=O)c2cc(NC(=O)c3cccc(F)c3)ccc2OC[C@H](C)N(C(C)=O)C[C@H]1C`, the max activity is -6.58%.

In the case of `Cc1nn(C)cc1NC(=O)C[C@@H]1CC[C@@H]2[C@@H](COc3ccc(NC(=O)Nc4cccc(Cl)c4)cc3C(=O)N2C)O1`, the max activity is 10.1%.

On to `Cc1ccccc1-c1ccc2c(c1)O[C@H](CN(C)Cc1ccncc1)[C@@H](C)CN([C@H](C)CO)S2(=O)=O`, for which the max activity was 13.6%.

As to `CCC(=O)Nc1ccc2c(c1)OC[C@H](C)N(CC1CCCCC1)C[C@H](C)[C@@H](OC)CN(C)C2=O`, the max activity is 33.6%.

On to `COCC(=O)Nc1ccc2c(c1)OC[C@@H](C)N(Cc1ccccc1F)C[C@@H](C)[C@@H](OC)CN(C)C2=O`, for which the max activity is -4.19%.

As to `C[C@@H]1CN([C@H](C)CO)C(=O)c2ccccc2-c2ccccc2CO[C@@H]1CN(C)C(=O)CCN(C)C`, the max activity is -7.59% [at 2.1 µM].

As to `C[C@H](CO)N1C[C@H](C)[C@H](CN(C)CC2CCCCC2)OCCCC[C@H](C)Oc2ccc(NS(=O)(=O)c3ccc(Cl)cc3)cc2C1=O`, the max activity is 23% [at 8 µM].

For the compound `C[C@@H]1CN([C@H](C)CO)C(=O)Cc2cc(NS(=O)(=O)c3ccccc3)ccc2O[C@@H]1CN(C)Cc1ccc(Cl)c(Cl)c1`, the max activity was 30.5% [at 35 µM].

Consider `Cc1ccc(S(=O)(=O)Nc2ccc3c(c2)C(=O)N([C@@H](C)CO)C[C@H](C)[C@@H](CN(C)Cc2ccc(C(F)(F)F)cc2)OCCCC[C@@H](C)O3)cc1`, for which the max activity was 32.7% [at 8 µM].

Turning to `C[C@H]1CN([C@@H](C)CO)C(=O)Cc2cc(NS(=O)(=O)c3ccccc3)ccc2O[C@@H]1CN(C)Cc1ccc(Cl)c(Cl)c1`, the max activity was 49.4%.

Turning to `COc1ccc(S(=O)(=O)Nc2ccc3c(c2)CC(=O)N([C@@H](C)CO)C[C@H](C)[C@@H](CN(C)CC2CCCCC2)O3)cc1`, the max activity was 52.7%.

In the case of `Cc1ccc(S(=O)(=O)Nc2ccc3c(c2)C(=O)N([C@@H](C)CO)C[C@@H](C)[C@H](CN(C)C)OCCCC[C@H](C)O3)cc1`, the max activity was -4% [at 8 µM].

With `C[C@@H]1CN([C@@H](C)CO)C(=O)Cc2cc(NS(C)(=O)=O)ccc2O[C@H]1CN(C)CC1CCCCC1`, the max activity was 14.3%.

Consider `C[C@@H]1CCCCO[C@H](CN(C)Cc2ccc(C(F)(F)F)cc2)[C@@H](C)CN([C@@H](C)CO)C(=O)c2cc(NS(=O)(=O)c3ccc(Cl)cc3)ccc2O1`, for which the max activity was 24% [at 8 µM].

With `O=C(C[C@H]1C[C@@H]2c3cc(NC(=O)C4CCC4)ccc3O[C@@H]2[C@@H](CO)O1)NCc1ccc2c(c1)OCO2`, the max activity is -8.66% [at 0.5 µM].

As to `COc1ccccc1NC(=O)N[C@@H]1CC[C@@H](CC(=O)N2CCC(Cc3ccccc3)CC2)O[C@@H]1CO`, the max activity is -7.56%.

For the compound `CCS(=O)(=O)Nc1ccc2c(c1)C(=O)N(C)C[C@@H](OC)[C@H](C)CN(C(C)=O)[C@@H](C)CO2`, the max activity is -11.1%.

For `C[C@@H]1CCCCO[C@H](CN(C)Cc2ccc(C(=O)O)cc2)[C@H](C)CN([C@H](C)CO)C(=O)c2cc(NC(=O)Nc3ccc4c(c3)OCO4)ccc2O1`, the max activity is -16.4%.

Consider `C[C@@H]1CN([C@@H](C)CO)S(=O)(=O)c2ccc(C3=CCCCC3)cc2O[C@@H]1CN(C)Cc1cccnc1`, for which the max activity is 23.6%.

As to `O=C(Nc1cc(F)ccc1F)N[C@@H]1CC[C@@H](CC(=O)N2CCc3ccccc3C2)O[C@H]1CO`, the max activity is 14.6%.

In the case of `CNC[C@@H]1Oc2cc(C#CCOC)ccc2S(=O)(=O)N([C@@H](C)CO)C[C@H]1C`, the max activity was -11.1% [at 8 µM].

Consider `O=C(N[C@H]1C=C[C@H](CC(=O)N2CCc3ccccc3C2)O[C@H]1CO)C1CC1`, for which the max activity is -8.59%.

As to `C[C@H]1CN([C@@H](C)CO)S(=O)(=O)c2ccc(C#CC3CCCC3)cc2O[C@H]1CN(C)Cc1cccnc1`, the max activity is 23.6%.

Regarding `O=C(C[C@@H]1C[C@@H]2c3cc(NC(=O)C4CCC4)ccc3O[C@@H]2[C@H](CO)O1)NCc1cc(F)ccc1F`, the max activity is 4.63%.
